Source: publication PMC5700166
Substitutions are numbered along the chain they refer to.

Columns and labels:
Experiment in all cases: protein-binding microarray (PBM); PBM: ~300 nM protein, 6 mM HEPES pH 7.8, 80 mM KCl, 0.5 mM EDTA, 0.5 mM EGTA, 6% glycerol, 35 ng/ul poly-dIdC, 1% milk, 1 h, room temperature; Ap Aiptasia and Nv Nematostella (sea anemones) / Co Capsaspora / Aq Amphimedon (sponge) / Dm Drosophila / Hu human; RHD is the Rel homology domain; high values mean tight binding
Conditions in all cases: dsDNA, one strand shown
GST-Ap-NF-kB RHD = target: T1, GST-Ap-NF-kB RHD (Exaiptasia pallida (Aiptasia), UniProt A0A913YAJ5 2-422)
T1 sequence: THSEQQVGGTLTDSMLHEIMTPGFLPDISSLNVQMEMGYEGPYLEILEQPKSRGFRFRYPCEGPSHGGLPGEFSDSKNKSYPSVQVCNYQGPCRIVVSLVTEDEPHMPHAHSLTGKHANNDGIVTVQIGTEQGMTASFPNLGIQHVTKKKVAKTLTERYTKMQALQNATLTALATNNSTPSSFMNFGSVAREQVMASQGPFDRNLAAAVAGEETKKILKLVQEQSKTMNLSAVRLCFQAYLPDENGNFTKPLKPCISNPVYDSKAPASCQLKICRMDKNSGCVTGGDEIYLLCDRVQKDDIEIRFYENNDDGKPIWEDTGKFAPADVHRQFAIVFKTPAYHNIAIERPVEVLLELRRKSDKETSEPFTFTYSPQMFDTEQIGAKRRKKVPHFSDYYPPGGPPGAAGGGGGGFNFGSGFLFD

[1] = target: T2, GST-Nv-NF-kB (Cys allele) (Nematostella vectensis, UniProt E5G601 2-411)
T2 sequence: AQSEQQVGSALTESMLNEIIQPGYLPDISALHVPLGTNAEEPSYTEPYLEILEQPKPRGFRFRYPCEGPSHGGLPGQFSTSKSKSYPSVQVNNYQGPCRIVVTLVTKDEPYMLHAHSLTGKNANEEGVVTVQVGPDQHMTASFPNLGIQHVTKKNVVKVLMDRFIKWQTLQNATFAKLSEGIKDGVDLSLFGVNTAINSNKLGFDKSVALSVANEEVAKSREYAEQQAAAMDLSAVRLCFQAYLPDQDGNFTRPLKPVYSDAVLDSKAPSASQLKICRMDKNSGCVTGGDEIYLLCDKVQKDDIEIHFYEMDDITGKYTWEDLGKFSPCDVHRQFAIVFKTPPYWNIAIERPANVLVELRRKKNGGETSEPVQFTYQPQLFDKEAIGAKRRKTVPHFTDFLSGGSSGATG

[2] = target: T3, GST-Nv-NF-kB (Ser allele) (Nematostella vectensis, UniProt A7UNT2 2-411)
T3 sequence: T2 sequence with Q21R, C66S, S207N, E215Q, V217A, E225K, A268E, D399E

GST-Co-NF-kB = target: T4, GST-Co-NF-kB (Capsaspora owczarzaki, UniProt F1ARL5 200-546)
T4 sequence: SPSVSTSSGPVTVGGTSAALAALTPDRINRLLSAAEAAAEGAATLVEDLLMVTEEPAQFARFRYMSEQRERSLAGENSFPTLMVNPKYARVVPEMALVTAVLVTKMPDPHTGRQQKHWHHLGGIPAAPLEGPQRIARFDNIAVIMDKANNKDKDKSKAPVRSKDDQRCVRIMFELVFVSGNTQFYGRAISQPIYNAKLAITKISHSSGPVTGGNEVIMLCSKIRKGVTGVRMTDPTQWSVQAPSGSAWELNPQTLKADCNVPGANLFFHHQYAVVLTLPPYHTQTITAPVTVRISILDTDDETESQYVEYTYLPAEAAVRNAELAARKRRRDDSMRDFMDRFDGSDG

GST-Dm-Relish = target: T5, GST-Dm-Relish (Drosophila melanogaster, UniProt Q94527 99-473)
T5 sequence: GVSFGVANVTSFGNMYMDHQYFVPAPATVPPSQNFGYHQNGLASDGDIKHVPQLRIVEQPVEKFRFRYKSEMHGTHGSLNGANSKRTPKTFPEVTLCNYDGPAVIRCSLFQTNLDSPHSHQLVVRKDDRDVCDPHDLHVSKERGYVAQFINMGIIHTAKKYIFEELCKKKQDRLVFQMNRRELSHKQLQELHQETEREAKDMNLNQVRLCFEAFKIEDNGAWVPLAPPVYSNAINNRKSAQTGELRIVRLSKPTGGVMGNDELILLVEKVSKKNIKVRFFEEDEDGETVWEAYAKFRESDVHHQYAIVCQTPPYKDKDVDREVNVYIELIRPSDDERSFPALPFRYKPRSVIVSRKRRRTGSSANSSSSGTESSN

GST-Aq-NF-kB = target: T6, GST-Aq-NF-kB (Amphimedon queenslandica, UniProt A9Y5G7 2-389)
T6 sequence: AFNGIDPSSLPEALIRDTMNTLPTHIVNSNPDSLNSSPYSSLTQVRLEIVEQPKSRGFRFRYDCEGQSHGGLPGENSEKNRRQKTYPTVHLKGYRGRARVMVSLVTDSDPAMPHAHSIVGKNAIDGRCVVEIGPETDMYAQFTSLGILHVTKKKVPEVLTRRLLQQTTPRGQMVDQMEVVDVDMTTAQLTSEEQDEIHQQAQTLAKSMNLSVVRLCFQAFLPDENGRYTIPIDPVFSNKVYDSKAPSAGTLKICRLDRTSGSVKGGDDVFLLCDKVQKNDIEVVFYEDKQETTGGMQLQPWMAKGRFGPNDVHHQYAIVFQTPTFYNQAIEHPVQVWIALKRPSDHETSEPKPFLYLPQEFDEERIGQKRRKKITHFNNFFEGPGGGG

GST-Hu-p50 = GST-Hu-p50 (Homo sapiens, UniProt P19838 7-356)
Sequence of GST-Hu-p50 (P19838 7-356): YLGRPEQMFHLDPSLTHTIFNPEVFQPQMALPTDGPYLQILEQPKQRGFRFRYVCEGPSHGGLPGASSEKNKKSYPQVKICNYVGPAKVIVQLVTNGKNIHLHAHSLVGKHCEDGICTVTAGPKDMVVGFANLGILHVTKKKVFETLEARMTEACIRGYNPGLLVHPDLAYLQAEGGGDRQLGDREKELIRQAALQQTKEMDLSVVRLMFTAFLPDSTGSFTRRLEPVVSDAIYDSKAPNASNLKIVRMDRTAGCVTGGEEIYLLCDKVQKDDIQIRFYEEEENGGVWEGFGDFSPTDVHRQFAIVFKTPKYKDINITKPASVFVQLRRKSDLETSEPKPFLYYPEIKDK

Row | Sequence | binding signal (GST-Ap-NF-kB RHD) [z-score] | binding signal [1] [z-score] | binding signal [2] [z-score] | binding signal (GST-Co-NF-kB) [z-score] | binding signal (GST-Dm-Relish) [z-score] | binding signal (GST-Aq-NF-kB) [z-score] | binding signal (GST-Hu-p50) [z-score]
1 | CCGATTAACATCAAACTTTCCCCTGATGTTAATCGGGTCTTGATTCGCTTGACGCTGCTG | 7.27 | 8.67 | 9.66 | 8.89 | 4.44 | 7.57 | 6.2
2 | CCGATTAACATCAGGGAAGTCCCTGATGTTAATCGGGTCTTGATTCGCTTGACGCTGCTG | 9.31 | 11.7 | 9.19 | 1.97 | 10.4 | 10.2 | 6.58
3 | CCGATTAACATCAGGAAACCCCCTGATGTTAATCGGGTCTTGATTCGCTTGACGCTGCTG | 11.2 | 10.1 | 9.07 | 3.13 | 10.1 | 10.5 | 8.19
4 | CCGATTAACATCAAATATTCCCCTGATGTTAATCGGGTCTTGATTCGCTTGACGCTGCTG | 8.25 | 10.7 | 11 | 10.1 | 7.22 | 8.12 | 6.65
5 | CCGATTAACATCAGAACACCCCCTGATGTTAATCGGGTCTTGATTCGCTTGACGCTGCTG | 5.58 | 4.69 | 4.4 | 3.33 | 4.87 | 5.48 | 5.09
6 | CCGATTAACATCAAACTTCCCCTTGATGTTAATCGGGTCTTGATTCGCTTGACGCTGCTG | 6.88 | 9.28 | 9.81 | 5.46 | 7.55 | 7.66 | 6.98
7 | CCGATTAACATCAAAAACCCCCGTGATGTTAATCGGGTCTTGATTCGCTTGACGCTGCTG | 9.67 | 8.8 | 8.78 | 4.41 | 10.8 | 8.35 | 7.43
8 | CCGATTAACATCAGAGAATCCCCTGATGTTAATCGGGTCTTGATTCGCTTGACGCTGCTG | 9.54 | 9.8 | 10.9 | 3.37 | 8.56 | 7.28 | 6.99
9 | CCGATTAACATCAGGGCTTCCCCTGATGTTAATCGGGTCTTGATTCGCTTGACGCTGCTG | 9.17 | 10.8 | 8.58 | 4.03 | 10.4 | 9.48 | 6.74
10 | CCGATTAACATCAGGGAAATCACTGATGTTAATCGGGTCTTGATTCGCTTGACGCTGCTG | 3.41 | 4.78 | 4.63 | 2.62 | 8.27 | 5.99 | 4.18
11 | CCGATTAACATCAAAAATTTCCCTGATGTTAATCGGGTCTTGATTCGCTTGACGCTGCTG | 5.61 | 8.92 | 8.77 | 5.47 | 6.05 | 7.58 | 5.67
12 | CCGATTAACATCATAATTCCCCATGATGTTAATCGGGTCTTGATTCGCTTGACGCTGCTG | 6.71 | 8.63 | 8.94 | 6.68 | 4.84 | 5.33 | 6.35
13 | CCGATTAACATCAGGCCATTCCCTGATGTTAATCGGGTCTTGATTCGCTTGACGCTGCTG | 1.39 | 2.63 | 1.77 |  | 2.6 | 4.37 | 1.79
14 | CCGATTAACATCAGGGGAAAACCTGATGTTAATCGGGTCTTGATTCGCTTGACGCTGCTG | 9.38 | 10.6 | 11.5 | 7.99 | 8.9 | 9.77 | 6.91
15 | CCGATTAACATCAGGCAAGCCCCTGATGTTAATCGGGTCTTGATTCGCTTGACGCTGCTG | 2.62 | 2.83 | 1.38 |  | 2.46 | 5.11 | 3.36
16 | CCGATTAACATCAAAATCCCCCCTGATGTTAATCGGGTCTTGATTCGCTTGACGCTGCTG | 10.4 | 9.21 | 10.9 | 8.91 | 9.53 | 8.11 | 7.61
17 | CCGATTAACATCAGGGAGTTCACTGATGTTAATCGGGTCTTGATTCGCTTGACGCTGCTG | 2.23 | 2.42 | 1.78 |  | 5.79 | 4.22 | 2.32
18 | CCGATTAACATCAGGGACTTCTATGATGTTAATCGGGTCTTGATTCGCTTGACGCTGCTG | 5.47 | 6.35 | 7.05 |  | 3.93 | 5.24 | 5.28
19 | CCGATTAACATCAAGGAAGTCCCTGATGTTAATCGGGTCTTGATTCGCTTGACGCTGCTG | 5.76 | 5.94 | 5.82 |  | 7.11 | 5.83 | 4.82
20 | CCGATTAACATCAAGATATTCCCTGATGTTAATCGGGTCTTGATTCGCTTGACGCTGCTG | 4.46 | 4.57 | 5.05 | 3.05 | 2.34 | 4.02 | 2.44
21 | CCGATTAACATCACGCAAATCCCTGATGTTAATCGGGTCTTGATTCGCTTGACGCTGCTG | 2.1 | 1.61 | 1.22 |  | 1.24 | 2 | 1.33
22 | CCGATTAACATCAGGGATTGCCCTGATGTTAATCGGGTCTTGATTCGCTTGACGCTGCTG | 4.32 | 3.8 | 1.87 |  | 5.25 | 6.11 | 2.54
23 | CCGATTAACATCAGGAAGTACCCTGATGTTAATCGGGTCTTGATTCGCTTGACGCTGCTG | 3.65 | 3.73 | 3.95 |  | 6.69 | 6.15 | 3.47
24 | CCGATTAACATCAGGAAAGACCCTGATGTTAATCGGGTCTTGATTCGCTTGACGCTGCTG | 2.17 | 4.11 | 1.92 |  | 4.41 | 6.37 | 3.3
25 | CCGATTAACATCAATTTTCCCACTGATGTTAATCGGGTCTTGATTCGCTTGACGCTGCTG | 2.82 | 3.99 | 4.57 | 4.54 | 1.33 | 3.35 | 3.37
